Experimental findings from ChEMBL document CHEMBL3988442, “University of Dundee, Small-Polar-MMV Screening Library” (2021) are described below.

Structures are written as SMILES.

In the first experiment the target is T1, Aspartate--tRNA(Asp/Asn) ligase (Mycobacterium tuberculosis (strain ATCC 25618 / H37Rv)) (UniProt P9WFW3). Note: in the data most compounds retested in dose-response had high values.
T1 sequence (whole entry): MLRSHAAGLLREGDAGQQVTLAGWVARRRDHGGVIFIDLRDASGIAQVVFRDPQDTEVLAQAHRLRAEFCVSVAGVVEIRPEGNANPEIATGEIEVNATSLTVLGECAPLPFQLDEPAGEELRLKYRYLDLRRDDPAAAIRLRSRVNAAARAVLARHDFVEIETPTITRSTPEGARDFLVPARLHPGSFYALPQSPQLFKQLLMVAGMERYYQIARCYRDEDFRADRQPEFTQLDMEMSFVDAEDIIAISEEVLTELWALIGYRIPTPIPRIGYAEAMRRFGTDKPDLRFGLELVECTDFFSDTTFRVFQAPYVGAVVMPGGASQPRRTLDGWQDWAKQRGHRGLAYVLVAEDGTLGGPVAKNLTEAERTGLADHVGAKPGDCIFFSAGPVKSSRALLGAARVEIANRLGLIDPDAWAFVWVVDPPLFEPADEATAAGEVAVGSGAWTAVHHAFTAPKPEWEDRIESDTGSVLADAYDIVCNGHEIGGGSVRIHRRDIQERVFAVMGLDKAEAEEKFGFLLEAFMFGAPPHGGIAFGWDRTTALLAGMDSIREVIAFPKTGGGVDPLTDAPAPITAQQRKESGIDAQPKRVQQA
Kind of experiment: Assay for Asp RNA synthetase-1 from Mycobacterium tuberculosis. The class given is functional. Details: scale not given: direction of the effect not stated beside the values. As to conditions: 30 µM.
As for `CC(C)CCNC(=O)c1sccc1N(C)S(=O)(=O)c1ccccc1`, the Percent Effect was 5.12%.

With `CN(Cc1ccc(F)cc1)CC1(O)CCCN(CC(C)(C)C)C1=O` (stereo not given), the Percent Effect was -0.167%.

In the case of `CC(C)Cc1noc(CN2CCN(C(=O)c3ccco3)CC2)n1`, the Percent Effect was -0.114%.

For `c1ccc(CN2CCOCC3(CCN(C4CCOCC4)C3)C2)cc1` (stereo not given), the Percent Effect is 6.57%.

For the molecule `CS(=O)(=O)c1ccc(OCCNCc2ccc(F)cc2F)cc1`, the Percent Effect came to 4.17%.

Turning to `Cc1ccc(NC(=O)N2CCN(Cc3noc(C4CC4)n3)CC2)cc1`, the Percent Effect is -2.14%.

For `Cc1nc(CN2CCO[C@@H]3CN(C(=O)NC(C)C)CC[C@@H]3C2)cs1`, the Percent Effect turned out to be 3.49%.

Consider `CC(C)Oc1ncccc1CNC(=O)C1CCCN(C(=O)C2CC2)C1` (stereo not given), for which the Percent Effect was -4.79%.

`Cc1cnn(CC2CCCN2C(=O)c2cc(Cl)ccc2F)c1` (stereo not given): the Percent Effect came out at 1.32%.

As to `Cc1cccc(CN2CCC3(CCCN(C(=O)c4ccsc4)C3)C2=O)n1` (stereo not given), the Percent Effect is -2.4%.

Consider `Cc1cc(NC(=O)CN(C)C2CCCN(c3cccnn3)C2)n(C)n1` (stereo not given), for which the Percent Effect came to 5.7%.

Take `CCc1nnc(CN(C)c2nc(C(C)C)nc3c2cnn3C)o1`: the Percent Effect is 5.74%.

With `O=C(c1c[nH]c(=O)c(Cl)c1)N1C[C@@H]2CC[C@H](C1)N(Cc1ccccc1)C2`, the Percent Effect is -1.71%.

With `CCc1c(C(=O)N2CCCN(C(C)=O)CC2)cnn1C(C)(C)C`, the Percent Effect turned out to be 0.899%.

In the case of `Cc1nc(CC(=O)N2CCC[C@H]2c2nc(C(C)C)no2)cs1`, the Percent Effect is -2.23%.

As for `Cc1noc(Cl)c1CCC(=O)N1CCc2sccc2C1`, the Percent Effect is -1.63%.

Take `CC(C)(C)c1n[nH]c(C2CN(C(=O)c3cc(C4CC4)on3)CCO2)n1` (stereo not given): the Percent Effect was -2.16%.

With `COC(=O)Cn1c(=O)nc2n1C(=O)N(c1ccc(Cl)cc1)C2`, the Percent Effect was 1.73%.

On to `CC(O)(CN1CCC2(CC1)OCCO2)c1cccc(C(F)(F)F)c1` (stereo not given), for which the Percent Effect was found to be 1.23%.

In the case of `COc1ccc(CN2C[C@H]3CC[C@](O)(c4ccc(C)cn4)[C@H]3C2)c(F)c1`, the Percent Effect was determined as 2.93%.

With `CCC(NC(=O)c1ccco1)c1ccccc1OCC(=O)N1CCCC1` (stereo not given), the Percent Effect was found to be 0.611%.

As to `CCC(C)NC(=O)N1CCCn2cnc(CO)c2C1` (stereo not given), the Percent Effect was -2.9%.

Consider `CCC(C)(C)NC(=O)CN(C)C(c1cccc(F)c1)c1ccccn1` (stereo not given), for which the Percent Effect is -1.18%.

Take `Cn1ccnc1CN1CCN(c2ccc(C#N)cn2)CC1`: the Percent Effect was determined as 1.72%.

Consider `CC(=O)Nc1nc(CN2CCCC2c2cnn(C)c2)cs1` (stereo not given), for which the Percent Effect was -1.4%.

`CCOC(=O)N1CCN(c2nc(NC)c3ccccc3n2)CC1`: the Percent Effect is -2.29%.

In the case of `Cc1ncsc1C(=O)NCCOc1ncc(Cl)cc1Cl`, the Percent Effect was 3.06%.

Regarding `Cc1nn(C)c2c(NCc3cccnc3)nc(C3CC3)nc12`, the Percent Effect amounted to 8.74%.

For the molecule `CCNC(=O)[C@@H]1C[C@H](NC(=O)c2ccccc2C#N)CN1CCCSC`, the Percent Effect is -0.866%.

`COCCCN(CCOC)C(=O)Nc1ccc(C)cc1C`: the Percent Effect is 0.599%.

For `CCn1cc(CN2CCCN(C(=O)C3=NN(C)C(=O)CC3)CC2)cn1`, the Percent Effect amounted to 0.98%.

In the case of `CN(C)[C@@H]1CCN(c2ncccn2)[C@H]1Cc1ccncc1`, the Percent Effect was 0.268%.

On to `Fc1cccnc1OC[C@@]12CCO[C@@H]1CCN(CC1CCOCC1)C2`, for which the Percent Effect amounted to 0.353%.

With `CNc1cc2c(nn1)CCN(C(=O)c1ccc(-n3nccc3C)cc1)C2`, the Percent Effect is -2.02%.

On to `CCn1ccnc1CN1CCN(CC(=O)NC(=O)NC2CC2)CC1`, for which the Percent Effect was -2.79%.

Turning to `CCn1c(Cn2cncn2)nnc1C1CCN(C(=O)CCSC)CC1`, the Percent Effect is 1.37%.

Turning to `O=C1CC(c2ccco2)c2sc(C(=O)O)c(-c3ccccc3)c2N1` (stereo not given), the Percent Effect was found to be 7.4%.

On to `CCn1ccnc1CN1CCN(CC(O)c2ccccc2)CC1` (stereo not given), for which the Percent Effect was -5.63%.

Consider `Cc1noc(C)c1CN1CCN(C(=O)Cn2cncn2)CC1`, for which the Percent Effect worked out at 3.12%.

With `Cc1nc(CN(C)C2CCN(Cc3sc(C)nc3C)C2)no1` (stereo not given), the Percent Effect turned out to be 0.197%.

The next experiment addresses Shiga toxin 2 (Escherichia coli O157:H7) (UniProt P09385+P09386). The experiment in a line: E. coli 0.157:H7 Shiga Toxin SOP - stx2 screening assay. Format: functional. Details: scale not given: direction of the effect not stated beside the values. Conditions: 30 µM.
With `CC(C)CCNC(=O)c1sccc1N(C)S(=O)(=O)c1ccccc1`, the Percent Effect is -20%.

With `CN(Cc1ccc(F)cc1)CC1(O)CCCN(CC(C)(C)C)C1=O` (stereo not given), the Percent Effect was determined as 28.1%.

As to `CC(C)Cc1noc(CN2CCN(C(=O)c3ccco3)CC2)n1`, the Percent Effect is -20%.

Regarding `c1ccc(CN2CCOCC3(CCN(C4CCOCC4)C3)C2)cc1` (stereo not given), the Percent Effect came to 12.2%.

With `CS(=O)(=O)c1ccc(OCCNCc2ccc(F)cc2F)cc1`, the Percent Effect is -84.6%.

With `Cc1ccc(NC(=O)N2CCN(Cc3noc(C4CC4)n3)CC2)cc1`, the Percent Effect was -9.31%.

As to `Cc1nc(CN2CCO[C@@H]3CN(C(=O)NC(C)C)CC[C@@H]3C2)cs1`, the Percent Effect was -4.73%.

As to `CC(C)Oc1ncccc1CNC(=O)C1CCCN(C(=O)C2CC2)C1` (stereo not given), the Percent Effect turned out to be 33.3%.

Regarding `Cc1cnn(CC2CCCN2C(=O)c2cc(Cl)ccc2F)c1` (stereo not given), the Percent Effect was -18.5%.

On to `Cc1cccc(CN2CCC3(CCCN(C(=O)c4ccsc4)C3)C2=O)n1` (stereo not given), for which the Percent Effect was -10.9%.

Regarding `Cc1cc(NC(=O)CN(C)C2CCCN(c3cccnn3)C2)n(C)n1` (stereo not given), the Percent Effect worked out at 30.1%.

Turning to `CCc1nnc(CN(C)c2nc(C(C)C)nc3c2cnn3C)o1`, the Percent Effect is -7.55%.

For `O=C(c1c[nH]c(=O)c(Cl)c1)N1C[C@@H]2CC[C@H](C1)N(Cc1ccccc1)C2`, the Percent Effect was 3.61%.

`CCc1c(C(=O)N2CCCN(C(C)=O)CC2)cnn1C(C)(C)C`: the Percent Effect stood at 3.41%.

Turning to `Cc1nc(CC(=O)N2CCC[C@H]2c2nc(C(C)C)no2)cs1`, the Percent Effect stood at 4.58%.

Turning to `Cc1noc(Cl)c1CCC(=O)N1CCc2sccc2C1`, the Percent Effect came out at 18.9%.

As to `CC(C)(C)c1n[nH]c(C2CN(C(=O)c3cc(C4CC4)on3)CCO2)n1` (stereo not given), the Percent Effect was -1.24%.

Regarding `COC(=O)Cn1c(=O)nc2n1C(=O)N(c1ccc(Cl)cc1)C2`, the Percent Effect was -16.1%.

For the molecule `CC(O)(CN1CCC2(CC1)OCCO2)c1cccc(C(F)(F)F)c1` (stereo not given), the Percent Effect was -7.35%.

`COc1ccc(CN2C[C@H]3CC[C@](O)(c4ccc(C)cn4)[C@H]3C2)c(F)c1`: the Percent Effect came to 14.7%.

Consider `CCC(NC(=O)c1ccco1)c1ccccc1OCC(=O)N1CCCC1` (stereo not given), for which the Percent Effect is -10.6%.

With `CCC(C)NC(=O)N1CCCn2cnc(CO)c2C1` (stereo not given), the Percent Effect was -0.62%.

Regarding `CCC(C)(C)NC(=O)CN(C)C(c1cccc(F)c1)c1ccccn1` (stereo not given), the Percent Effect is 15.1%.

For the molecule `Cn1ccnc1CN1CCN(c2ccc(C#N)cn2)CC1`, the Percent Effect was -34.8%.

As for `CC(=O)Nc1nc(CN2CCCC2c2cnn(C)c2)cs1` (stereo not given), the Percent Effect was -28.6%.

As to `CCOC(=O)N1CCN(c2nc(NC)c3ccccc3n2)CC1`, the Percent Effect is -9.78%.

Regarding `Cc1ncsc1C(=O)NCCOc1ncc(Cl)cc1Cl`, the Percent Effect is -33.3%.

With `Cc1nn(C)c2c(NCc3cccnc3)nc(C3CC3)nc12`, the Percent Effect is -7.86%.

Turning to `CCNC(=O)[C@@H]1C[C@H](NC(=O)c2ccccc2C#N)CN1CCCSC`, the Percent Effect was determined as 0.196%.

In the case of `COCCCN(CCOC)C(=O)Nc1ccc(C)cc1C`, the Percent Effect came out at 1.16%.

Regarding `CCn1cc(CN2CCCN(C(=O)C3=NN(C)C(=O)CC3)CC2)cn1`, the Percent Effect was determined as 10.4%.

As for `CN(C)[C@@H]1CCN(c2ncccn2)[C@H]1Cc1ccncc1`, the Percent Effect is -22.4%.

For the molecule `Fc1cccnc1OC[C@@]12CCO[C@@H]1CCN(CC1CCOCC1)C2`, the Percent Effect stood at 1.39%.

On to `CNc1cc2c(nn1)CCN(C(=O)c1ccc(-n3nccc3C)cc1)C2`, for which the Percent Effect turned out to be 26.8%.

In the case of `CCn1ccnc1CN1CCN(CC(=O)NC(=O)NC2CC2)CC1`, the Percent Effect stood at 24.4%.

In the case of `CCn1c(Cn2cncn2)nnc1C1CCN(C(=O)CCSC)CC1`, the Percent Effect came out at 8.61%.

On to `O=C1CC(c2ccco2)c2sc(C(=O)O)c(-c3ccccc3)c2N1` (stereo not given), for which the Percent Effect amounted to 19%.

`CCn1ccnc1CN1CCN(CC(O)c2ccccc2)CC1` (stereo not given): the Percent Effect was -31%.

Take `Cc1noc(C)c1CN1CCN(C(=O)Cn2cncn2)CC1`: the Percent Effect is 7.4%.

With `Cc1nc(CN(C)C2CCN(Cc3sc(C)nc3C)C2)no1` (stereo not given), the Percent Effect is -0.768%.
